T cruzi growth = inhibitors of T. cruzi proliferation; T. cruzi beta-gal in NIH3T3, GalScreen luminescence, 90 h; inhibition, % at 8.34 µM; hit rate 5.9% among 77,000;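 active = mean inhibition above about 93%, with at least 55% of replicates each passing it, limit read from the data, passing the limit was not always enough; inconclusive = only one of those two conditions holds; inactive = neither condition holds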
Pf Dd2 growth = inhibitors of Plasmodium falciparum Dd2 growth; AID 1159554; activity change, % at 10 µM; P. falciparum Dd2 growth, SYBR Green, 72 h; active compounds read low; hit rate 2.3% among 94,000; in the data active = activity change below about -80%; inconclusive = no clear call, values can overlap the other calls
C diff HTS = C. difficile growth inhibition. Clostridium difficile clinical isolate growth, OD600, 24 h; active compounds read low. growth activity, negative = inhibition, % at 16 µg/mL (by protocol). hit rate 0.25% among 86,000;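 active = mean growth activity at or below -80% and every replicate also at or below -80%; inconclusive = mean at or below -80% but some replicate above -80%; inactive = mean growth activity above -80%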
A number is an active result; 0 = inactive; ? = inconclusive; - = no result shown. Compounds with a hit are over-represented: about 6.7% of the library has one in this group of screens.

SMILES	T cruzi growth	Pf Dd2 growth	C diff HTS
O=C(Nc1ccccc1)N[C@@H]1CC[C@@H](CCn2cc(-c3ccccc3F)nn2)O[C@@H]1CO	-	0	0
CC(C)(C)S(=O)N1Cc2cc(C(=O)NCc3ccc4c(c3)OCO4)nc(-c3cccc(-c4cc5ccccc5o4)c3)c2[C@H]1CCO (stereo partly drawn)	-	-93	0
COc1cccc(CNC(=O)C[C@H]2CC[C@@H](NC(=O)C3CCC3)[C@H](CO)O2)c1	0	0	0
C[C@@H]1CN([C@H](C)CO)C(=O)Cc2cc(N(C)C)ccc2O[C@@H]1CN(C)Cc1ccc(C(F)(F)F)cc1	0	0	0
COc1ccc(C#Cc2ccc3c(c2)[C@H]2[C@H](CCN2C(=O)C2CCC2)[C@@H](CO)N3)cc1	-	-86.3	0
C[C@@H]1CCCCO[C@@H](CN(C)S(=O)(=O)c2ccc(Cl)cc2)[C@@H](C)CN([C@H](C)CO)C(=O)c2cc(NC(=O)Nc3ccc(C(F)(F)F)cc3)ccc2O1	0	-86	0
COc1ccc2c3c([nH]c2c1)[C@@H](CO)NCC31CCN(C(=O)C2CCOCC2)CC1	-	-82	0
C[C@@H]1CCCCO[C@H](CN(C)Cc2ccc(Cl)c(Cl)c2)[C@@H](C)CN([C@@H](C)CO)C(=O)c2cc(NC(=O)c3ccccc3)ccc2O1	-	-90	0
COc1ccc(C#Cc2ccc3c(c2)[C@H]2[C@H](CCN2C(=O)c2ccccn2)[C@H](CO)N3)cc1	-	-88.3	0
Cc1noc(C)c1NC(=O)Nc1ccc2c(c1)C(=O)N([C@@H](C)CO)C[C@@H](C)[C@@H](CN(C)C(=O)CCCN(C)C)OCCCC[C@H](C)O2	0	0	0
CN(C)CC(=O)N1[C@@H]2Cn3c(ccc(C4=CCCC4)c3=O)[C@H]1[C@@H](C(=O)NCC1CCCCC1)[C@@H]2CO	0	0	0
CCCc1cn(CC[C@H]2CC[C@H](NC(=O)C3CC3)[C@@H](CO)O2)nn1	-	0	0
C[C@@H]1CN([C@@H](C)CO)C(=O)c2cc(C#Cc3cccnc3)cnc2O[C@H]1CN(C)Cc1ccccc1	0	0	-
C[C@@H]1CN([C@@H](C)CO)S(=O)(=O)c2ccc(-c3cccc(F)c3)cc2O[C@H]1CN(C)S(C)(=O)=O	0	0	0
COc1ccc(S(=O)(=O)N(C)C[C@H]2OCCCC[C@@H](C)Oc3ccc(NC(=O)Cc4ccccc4)cc3C(=O)N([C@@H](C)CO)C[C@H]2C)cc1	0	0	0
C[C@@H]1CCCCO[C@H](CN(C)S(=O)(=O)c2cccs2)[C@@H](C)CN([C@@H](C)CO)C(=O)c2cc(NC(=O)Nc3ccc(C(F)(F)F)cc3)ccc2O1	0	-86.9	0
COc1ccc2c3c([nH]c2c1)[C@H](CO)N(C(=O)CN(C)C)CC31CCN(CC2CCCCC2)CC1	-	-89	0
CCCN(C)C[C@H]1OCCCC[C@@H](C)Oc2ccc(NC(=O)Nc3ccc(C(F)(F)F)cc3)cc2C(=O)N([C@H](C)CO)C[C@H]1C	0	-83	-108
C[C@H]1CN([C@@H](C)CO)C(=O)c2cc(C#Cc3cccc(F)c3)cnc2O[C@H]1CN(C)C(=O)C1CCC1	0	0	0
CC=Cc1ccc2n(c1=O)C[C@H]1[C@H](CO)[C@@H](C(=O)NCCC)[C@@H]2N1C(=O)c1ccncc1 (mixture of isomers)	-	0	0
CC(C)CC#Cc1cnc2c(c1)C(=O)N([C@H](C)CO)C[C@@H](C)[C@H](CN(C)C(=O)Nc1cc(F)ccc1F)O2	0	-83	0
COCC(=O)N1CC2(C1)CN(Cc1ccccc1Cl)[C@@H](CO)c1[nH]c3cc(OC)ccc3c12	-	0	0
C[C@@H]1CN([C@@H](C)CO)C(=O)Cc2cc(NS(=O)(=O)c3ccccc3)ccc2O[C@H]1CN(C)Cc1ccc(C(=O)Nc2ccccc2N)cc1	0	0	0
C[C@@H]1CN([C@@H](C)CO)C(=O)c2cc(NC(=O)NC3CCCCC3)ccc2O[C@@H](C)CCCCO[C@@H]1CN(C)C(=O)Nc1ccccc1	0	0	-
O=C(C[C@H]1CC[C@@H](NC(=O)CN2CCOCC2)[C@H](CO)O1)NCc1cccc(F)c1	0	0	-
SMILES	T cruzi growth	Pf Dd2 growth	C diff HTS
CCC(=O)N1C[C@@H](C)[C@@H](OC)CN(C)C(=O)c2ccc(NC(=O)Nc3ccc(Cl)cc3)cc2OC[C@@H]1C	0	0	-
CO[C@H]1CN(C)C(=O)c2cc(NC(=O)NC3CCCCC3)ccc2OC[C@H](C)N(CCc2ccccc2)C[C@@H]1C	0	0	-
C[C@H]1CCCCO[C@@H](CN(C)Cc2ccc(C(=O)O)cc2)[C@@H](C)CN([C@@H](C)CO)C(=O)c2cc(N(C)C)ccc2O1	0	0	0
Cc1cccc(-c2ccc([C@@H]3[C@@H](CO)N4CCCCN(S(=O)(=O)c5cccc(C)c5)C[C@H]34)cc2)c1	0	0	0
C[C@@H]1CN([C@@H](C)CO)C(=O)c2cc(NC(=O)Nc3ccc(C(F)(F)F)cc3)ccc2O[C@@H](C)CCCCO[C@H]1CN(C)CC1CCCCC1	0	0	-107
C[C@@H]1CN([C@H](C)CO)C(=O)c2cccc(NC(=O)C3CC3)c2O[C@H]1CN(C)Cc1ccc(Oc2ccccc2)cc1	0	0	0
C[C@H](CO)N1C[C@H](C)[C@@H](CN(C)C(=O)C2CCCCC2)OCCCC[C@H](C)Oc2ccc(NC(=O)c3ccccc3)cc2C1=O	0	0	0
CNC[C@H]1Oc2cc(C#CC3(O)CCCC3)ccc2S(=O)(=O)N([C@@H](C)CO)C[C@@H]1C	0	0	0
CO[C@H]1CN(C)C(=O)c2ccc(NC(=O)c3nc4ccccc4s3)cc2OC[C@@H](C)N(Cc2cccnc2)C[C@@H]1C	0	0	0
CC(=O)N(C)C[C@H]1Oc2cc(C#Cc3ccncc3)ccc2S(=O)(=O)N([C@@H](C)CO)C[C@H]1C	0	0	0
C[C@H]1CN([C@@H](C)CO)C(=O)Cc2cc(NC(=O)CCC(F)(F)F)ccc2O[C@H]1CN(C)S(C)(=O)=O	0	-87	0
COc1ccc(NC(=O)Nc2ccc3c(c2)CC(=O)N([C@@H](C)CO)C[C@H](C)[C@@H](CN(C)C(=O)Nc2ccc(F)cc2)O3)cc1	0	-85.5	0
C[C@@H]1CN([C@H](C)CO)C(=O)c2cc(N(C)C)ccc2O[C@@H](C)CCCCO[C@H]1CN(C)S(=O)(=O)c1ccc(Cl)cc1	0	-84.3	0
C[C@@H]1CN([C@@H](C)CO)C(=O)c2cc(/C=C/c3ccccc3)cnc2O[C@@H]1CN(C)C	-	0	0
C[C@H](CO)N1C[C@H](C)[C@H](CN(C)C(=O)C2CC2)Oc2cc(Br)ccc2S1(=O)=O	-	0	0
COc1ccc2c3c([nH]c2c1)[C@H](CO)N(C(=O)Nc1ccc(F)cc1)CC31CCN(S(=O)(=O)c2ccccc2)CC1	-	-88	0

Source: PubChem BioAssay
